Holding throughout (experiment): DAPPL (digital affinity profiling via proximity ligation, sequencing); 10 mM Tris-HCl pH 7.5, 50 mM NaCl, 1 mM DTT, 4% glycerol, room temperature, 30 min; GST-TFs on glutathione beads, 16-mer random dsDNA library, 0.1% formaldehyde crosslink after washing; high values mean tight binding
What all share (conditions): protein: recombinant; tags: N-terminal GST; dsDNA, one strand shown

One test concerns the target T1, FLI1 (Homo sapiens, UniProt Q01543 1-452).
T1 sequence: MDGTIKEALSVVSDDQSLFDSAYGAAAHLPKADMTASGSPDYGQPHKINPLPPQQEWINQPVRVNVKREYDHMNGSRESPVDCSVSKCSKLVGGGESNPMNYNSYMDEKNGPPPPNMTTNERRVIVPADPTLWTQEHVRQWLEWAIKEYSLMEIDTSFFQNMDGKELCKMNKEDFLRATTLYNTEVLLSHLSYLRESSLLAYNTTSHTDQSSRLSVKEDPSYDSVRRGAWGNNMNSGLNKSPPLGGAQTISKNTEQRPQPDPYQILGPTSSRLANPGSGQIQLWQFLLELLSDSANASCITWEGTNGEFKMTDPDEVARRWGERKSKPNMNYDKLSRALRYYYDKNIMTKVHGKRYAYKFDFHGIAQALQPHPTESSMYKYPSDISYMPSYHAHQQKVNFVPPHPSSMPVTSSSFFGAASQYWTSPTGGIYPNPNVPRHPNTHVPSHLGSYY
An outline of the steps: (§1)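 Human transcription factors were made in yeast as GST fusions, captured on glutathione beads and barcoded with DNA. With a tag-only sample included, the pool was incubated with 200 nmole of a random double-stranded 16-mer DNA library in Tris/NaCl/DTT/glycerol buffer at room temperature for 30 min, then crosslinked with 0.1% formaldehyde after washing, ligated by proximity, amplified and sequenced. For binding signal, each hexamer's read frequency for a factor is divided by its frequency for the tag-only sample.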

The target in another test is T2, ELK1 (Homo sapiens, UniProt P19419 1-428).
T2 sequence: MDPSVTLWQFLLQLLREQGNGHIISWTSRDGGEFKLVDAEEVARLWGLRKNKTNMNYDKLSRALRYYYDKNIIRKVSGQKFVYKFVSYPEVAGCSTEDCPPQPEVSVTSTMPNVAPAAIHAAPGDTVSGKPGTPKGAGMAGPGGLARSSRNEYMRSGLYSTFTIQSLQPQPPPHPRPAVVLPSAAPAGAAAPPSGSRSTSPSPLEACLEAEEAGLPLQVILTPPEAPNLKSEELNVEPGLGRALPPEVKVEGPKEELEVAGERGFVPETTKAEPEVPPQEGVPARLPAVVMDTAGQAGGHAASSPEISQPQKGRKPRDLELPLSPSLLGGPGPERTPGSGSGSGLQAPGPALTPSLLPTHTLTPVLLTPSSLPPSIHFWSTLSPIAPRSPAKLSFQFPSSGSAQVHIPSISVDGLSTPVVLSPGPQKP
An outline of the steps: as §1

In the next test the target is T3, ERG (Homo sapiens, UniProt P11308 1-479).
T3 sequence: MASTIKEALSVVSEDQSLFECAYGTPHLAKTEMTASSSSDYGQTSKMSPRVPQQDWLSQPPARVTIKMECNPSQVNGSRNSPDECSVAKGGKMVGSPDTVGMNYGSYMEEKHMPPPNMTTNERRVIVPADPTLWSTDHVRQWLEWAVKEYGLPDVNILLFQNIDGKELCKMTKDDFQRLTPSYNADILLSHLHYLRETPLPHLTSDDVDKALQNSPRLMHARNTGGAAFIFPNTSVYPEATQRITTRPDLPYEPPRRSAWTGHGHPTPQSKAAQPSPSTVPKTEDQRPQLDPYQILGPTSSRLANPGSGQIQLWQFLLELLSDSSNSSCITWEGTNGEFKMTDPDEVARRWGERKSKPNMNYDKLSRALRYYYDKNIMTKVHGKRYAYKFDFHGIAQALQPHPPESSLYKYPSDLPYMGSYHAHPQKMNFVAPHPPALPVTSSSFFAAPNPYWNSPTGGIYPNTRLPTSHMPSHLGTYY
An outline of the steps: as §1

In the next test the target is ELF1 (Homo sapiens, UniProt P32519 1-619). An outline of the steps:
as §1

The next test deals with T4, EHF (Homo sapiens, UniProt Q9NZC4 1-300).
T4 sequence: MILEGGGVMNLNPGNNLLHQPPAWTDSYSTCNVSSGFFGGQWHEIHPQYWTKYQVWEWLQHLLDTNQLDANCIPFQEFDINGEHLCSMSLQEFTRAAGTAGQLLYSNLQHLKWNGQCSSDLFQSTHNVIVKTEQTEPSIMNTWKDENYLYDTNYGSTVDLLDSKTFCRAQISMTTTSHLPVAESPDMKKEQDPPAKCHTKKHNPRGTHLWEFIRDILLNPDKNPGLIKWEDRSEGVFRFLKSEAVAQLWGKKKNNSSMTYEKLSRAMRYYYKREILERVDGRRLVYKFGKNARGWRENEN
An outline of the steps:
as §1

The next test concerns the target SPIB (Homo sapiens, UniProt Q01892 1-262). An outline of the steps: as §1
In another test the target is T5, ELK3 (Homo sapiens, UniProt P41970 1-407).
T5 sequence: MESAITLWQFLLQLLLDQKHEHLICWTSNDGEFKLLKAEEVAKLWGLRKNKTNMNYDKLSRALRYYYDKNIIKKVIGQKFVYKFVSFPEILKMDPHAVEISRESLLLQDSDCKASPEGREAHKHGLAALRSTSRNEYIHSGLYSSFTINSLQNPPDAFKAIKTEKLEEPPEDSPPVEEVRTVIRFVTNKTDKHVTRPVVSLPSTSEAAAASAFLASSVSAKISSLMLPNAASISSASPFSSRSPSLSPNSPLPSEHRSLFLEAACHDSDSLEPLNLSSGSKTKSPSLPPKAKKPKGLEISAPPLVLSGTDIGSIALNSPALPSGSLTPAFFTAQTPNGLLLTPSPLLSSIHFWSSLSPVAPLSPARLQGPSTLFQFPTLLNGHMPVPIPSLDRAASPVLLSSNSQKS
An outline of the steps: as §1

Another test addresses T6, SPIC (Homo sapiens, UniProt Q8N5J4 1-248).
T6 sequence: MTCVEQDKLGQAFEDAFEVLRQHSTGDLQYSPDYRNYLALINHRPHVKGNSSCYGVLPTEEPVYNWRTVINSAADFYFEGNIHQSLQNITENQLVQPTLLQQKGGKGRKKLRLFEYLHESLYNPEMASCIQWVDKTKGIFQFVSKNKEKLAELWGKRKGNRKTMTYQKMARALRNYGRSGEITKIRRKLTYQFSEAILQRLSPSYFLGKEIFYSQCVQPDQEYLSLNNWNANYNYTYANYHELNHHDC
An outline of the steps: as §1

The next test has as its target ELF4 (Homo sapiens, UniProt Q99607 1-663). An outline of the steps: as §1
In the next test the target is T7, ELK4 (Homo sapiens, UniProt P28324-2 1-405).
T7 sequence: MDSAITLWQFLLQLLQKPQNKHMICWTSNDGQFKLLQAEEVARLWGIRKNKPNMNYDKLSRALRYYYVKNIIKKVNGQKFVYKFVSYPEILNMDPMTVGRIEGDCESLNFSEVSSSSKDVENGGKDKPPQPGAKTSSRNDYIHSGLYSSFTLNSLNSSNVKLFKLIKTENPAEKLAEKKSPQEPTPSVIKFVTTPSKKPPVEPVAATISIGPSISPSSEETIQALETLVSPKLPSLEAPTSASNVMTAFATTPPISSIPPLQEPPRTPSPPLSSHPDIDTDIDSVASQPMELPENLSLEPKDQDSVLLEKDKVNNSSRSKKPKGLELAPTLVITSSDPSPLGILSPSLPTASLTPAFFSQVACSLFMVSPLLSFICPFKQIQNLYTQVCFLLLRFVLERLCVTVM
An outline of the steps:
as §1

Another test has as its target T8, ELF3 (Homo sapiens, UniProt P78545 1-371).
T8 sequence: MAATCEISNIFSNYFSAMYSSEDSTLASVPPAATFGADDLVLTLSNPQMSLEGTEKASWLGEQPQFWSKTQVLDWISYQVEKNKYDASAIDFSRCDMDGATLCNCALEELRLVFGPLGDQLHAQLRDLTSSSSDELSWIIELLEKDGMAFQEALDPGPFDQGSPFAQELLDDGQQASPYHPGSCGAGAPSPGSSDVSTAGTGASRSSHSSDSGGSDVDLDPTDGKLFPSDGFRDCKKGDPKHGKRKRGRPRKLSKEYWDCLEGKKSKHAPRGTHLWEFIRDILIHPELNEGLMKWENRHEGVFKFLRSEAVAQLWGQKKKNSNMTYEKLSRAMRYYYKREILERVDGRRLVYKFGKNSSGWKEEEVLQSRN
An outline of the steps:
as §1

A further test has as its target ETV1 (Homo sapiens, UniProt P50549 1-477). An outline of the steps: as §1
For the next test, the target named is T9, ERF (Homo sapiens, UniProt P50548 1-548).
T9 sequence: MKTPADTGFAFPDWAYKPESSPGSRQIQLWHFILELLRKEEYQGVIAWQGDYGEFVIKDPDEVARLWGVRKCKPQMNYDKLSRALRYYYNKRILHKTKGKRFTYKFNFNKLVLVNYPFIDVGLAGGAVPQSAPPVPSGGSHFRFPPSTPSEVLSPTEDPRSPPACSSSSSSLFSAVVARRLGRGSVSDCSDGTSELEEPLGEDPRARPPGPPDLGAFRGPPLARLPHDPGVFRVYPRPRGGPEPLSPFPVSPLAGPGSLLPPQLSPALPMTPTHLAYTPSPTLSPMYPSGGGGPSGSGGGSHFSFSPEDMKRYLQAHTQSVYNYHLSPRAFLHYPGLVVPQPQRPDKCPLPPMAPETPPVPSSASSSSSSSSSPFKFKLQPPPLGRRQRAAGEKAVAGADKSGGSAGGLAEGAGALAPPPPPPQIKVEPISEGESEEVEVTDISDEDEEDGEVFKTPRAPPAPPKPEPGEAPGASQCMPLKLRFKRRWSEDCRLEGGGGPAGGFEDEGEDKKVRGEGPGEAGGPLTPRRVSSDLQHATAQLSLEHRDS
An outline of the steps:
as §1

In the next test the target is T10, ETV3L (Homo sapiens, UniProt Q6ZN32 1-361).
T10 sequence: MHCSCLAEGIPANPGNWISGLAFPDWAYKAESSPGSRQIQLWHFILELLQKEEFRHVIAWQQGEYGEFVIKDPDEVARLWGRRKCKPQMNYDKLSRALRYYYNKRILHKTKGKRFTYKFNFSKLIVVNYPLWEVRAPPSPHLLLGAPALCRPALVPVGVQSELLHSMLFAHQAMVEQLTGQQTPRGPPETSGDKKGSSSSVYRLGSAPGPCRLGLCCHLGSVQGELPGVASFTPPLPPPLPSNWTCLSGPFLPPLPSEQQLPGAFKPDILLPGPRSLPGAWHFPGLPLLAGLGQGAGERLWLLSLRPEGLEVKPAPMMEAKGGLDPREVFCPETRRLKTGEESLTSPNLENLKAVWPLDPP
An outline of the steps: as §1

The target in another test is T11, ETS2 (Homo sapiens, UniProt P15036 1-469).
T11 sequence: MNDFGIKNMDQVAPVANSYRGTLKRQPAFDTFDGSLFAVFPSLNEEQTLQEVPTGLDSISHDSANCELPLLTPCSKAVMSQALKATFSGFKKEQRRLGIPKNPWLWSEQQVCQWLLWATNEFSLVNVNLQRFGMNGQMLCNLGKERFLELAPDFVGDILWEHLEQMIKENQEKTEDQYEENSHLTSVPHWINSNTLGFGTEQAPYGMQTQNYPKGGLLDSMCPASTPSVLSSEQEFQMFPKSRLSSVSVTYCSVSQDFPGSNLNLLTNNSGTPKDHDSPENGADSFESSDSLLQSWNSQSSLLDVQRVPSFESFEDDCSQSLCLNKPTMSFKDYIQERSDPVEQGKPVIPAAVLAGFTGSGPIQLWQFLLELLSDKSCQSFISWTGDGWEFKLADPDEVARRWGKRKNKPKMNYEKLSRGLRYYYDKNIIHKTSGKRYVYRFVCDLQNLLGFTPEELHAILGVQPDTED
An outline of the steps:
as §1

Another test addresses T12, ETV7 (Homo sapiens, UniProt Q9Y603 1-341).
T12 sequence: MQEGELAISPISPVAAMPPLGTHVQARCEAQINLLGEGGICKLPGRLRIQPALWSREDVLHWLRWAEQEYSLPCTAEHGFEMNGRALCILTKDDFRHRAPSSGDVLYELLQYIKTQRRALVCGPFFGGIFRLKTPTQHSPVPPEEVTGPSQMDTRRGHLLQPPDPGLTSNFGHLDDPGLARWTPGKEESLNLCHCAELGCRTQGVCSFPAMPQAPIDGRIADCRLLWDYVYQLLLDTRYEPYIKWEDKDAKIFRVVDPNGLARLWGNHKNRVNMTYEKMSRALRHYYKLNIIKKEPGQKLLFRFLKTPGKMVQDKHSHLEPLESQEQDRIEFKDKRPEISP
An outline of the steps:
as §1

The next test deals with T13, ETV3 (Homo sapiens, UniProt P41162-2 1-143).
T13 sequence: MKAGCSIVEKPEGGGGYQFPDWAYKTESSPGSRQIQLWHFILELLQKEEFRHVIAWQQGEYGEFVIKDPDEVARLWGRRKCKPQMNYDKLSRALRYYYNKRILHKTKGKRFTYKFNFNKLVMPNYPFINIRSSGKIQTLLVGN
An outline of the steps:
as §1

The next test deals with ETV6 (Homo sapiens, UniProt P41212 1-452). An outline of the steps: as §1
ETV6, sequence (P41212 whole entry): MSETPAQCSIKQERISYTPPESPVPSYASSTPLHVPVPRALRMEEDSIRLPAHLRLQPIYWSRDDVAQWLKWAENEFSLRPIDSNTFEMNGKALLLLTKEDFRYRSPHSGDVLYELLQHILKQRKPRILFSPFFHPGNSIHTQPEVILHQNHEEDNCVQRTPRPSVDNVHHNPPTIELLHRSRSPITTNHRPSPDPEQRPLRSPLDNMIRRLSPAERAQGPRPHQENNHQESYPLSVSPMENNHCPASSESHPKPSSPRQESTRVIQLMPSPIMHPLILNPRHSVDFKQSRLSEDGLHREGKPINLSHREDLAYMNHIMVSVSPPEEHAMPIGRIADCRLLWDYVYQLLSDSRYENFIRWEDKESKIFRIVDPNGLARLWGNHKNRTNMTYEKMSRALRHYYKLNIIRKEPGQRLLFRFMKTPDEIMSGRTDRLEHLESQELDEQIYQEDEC

ELF4, sequence (Q99607 whole entry): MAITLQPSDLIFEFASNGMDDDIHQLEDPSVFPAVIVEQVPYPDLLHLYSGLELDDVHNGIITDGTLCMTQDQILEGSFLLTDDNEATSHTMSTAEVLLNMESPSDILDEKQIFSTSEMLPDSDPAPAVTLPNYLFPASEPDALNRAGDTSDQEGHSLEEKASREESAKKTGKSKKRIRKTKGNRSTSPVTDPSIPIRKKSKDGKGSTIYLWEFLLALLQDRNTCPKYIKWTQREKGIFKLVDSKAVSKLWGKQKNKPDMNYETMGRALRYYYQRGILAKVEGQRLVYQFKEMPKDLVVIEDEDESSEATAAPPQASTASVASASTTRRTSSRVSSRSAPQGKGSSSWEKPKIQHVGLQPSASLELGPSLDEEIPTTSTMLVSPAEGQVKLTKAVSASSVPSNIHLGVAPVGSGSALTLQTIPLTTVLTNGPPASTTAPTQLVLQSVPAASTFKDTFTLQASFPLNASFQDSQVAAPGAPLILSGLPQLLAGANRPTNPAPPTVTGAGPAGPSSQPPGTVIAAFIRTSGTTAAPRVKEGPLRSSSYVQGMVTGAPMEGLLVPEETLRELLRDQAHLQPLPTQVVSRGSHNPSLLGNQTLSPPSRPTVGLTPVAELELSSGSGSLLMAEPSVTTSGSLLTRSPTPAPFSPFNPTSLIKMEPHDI
ETV1, sequence (P50549 whole entry): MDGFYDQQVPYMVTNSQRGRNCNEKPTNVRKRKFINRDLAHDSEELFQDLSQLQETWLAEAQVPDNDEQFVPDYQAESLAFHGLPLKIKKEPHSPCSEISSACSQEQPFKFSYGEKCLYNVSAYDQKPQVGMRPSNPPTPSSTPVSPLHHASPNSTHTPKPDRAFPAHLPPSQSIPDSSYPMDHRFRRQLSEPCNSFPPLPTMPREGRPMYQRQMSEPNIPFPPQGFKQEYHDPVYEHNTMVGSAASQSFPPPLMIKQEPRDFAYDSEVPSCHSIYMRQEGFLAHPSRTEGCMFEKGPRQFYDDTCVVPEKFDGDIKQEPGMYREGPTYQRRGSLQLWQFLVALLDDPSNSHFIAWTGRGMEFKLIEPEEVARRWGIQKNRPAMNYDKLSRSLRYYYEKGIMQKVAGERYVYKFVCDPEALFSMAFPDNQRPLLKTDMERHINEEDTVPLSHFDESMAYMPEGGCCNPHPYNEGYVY
ELF1, sequence (P32519 whole entry): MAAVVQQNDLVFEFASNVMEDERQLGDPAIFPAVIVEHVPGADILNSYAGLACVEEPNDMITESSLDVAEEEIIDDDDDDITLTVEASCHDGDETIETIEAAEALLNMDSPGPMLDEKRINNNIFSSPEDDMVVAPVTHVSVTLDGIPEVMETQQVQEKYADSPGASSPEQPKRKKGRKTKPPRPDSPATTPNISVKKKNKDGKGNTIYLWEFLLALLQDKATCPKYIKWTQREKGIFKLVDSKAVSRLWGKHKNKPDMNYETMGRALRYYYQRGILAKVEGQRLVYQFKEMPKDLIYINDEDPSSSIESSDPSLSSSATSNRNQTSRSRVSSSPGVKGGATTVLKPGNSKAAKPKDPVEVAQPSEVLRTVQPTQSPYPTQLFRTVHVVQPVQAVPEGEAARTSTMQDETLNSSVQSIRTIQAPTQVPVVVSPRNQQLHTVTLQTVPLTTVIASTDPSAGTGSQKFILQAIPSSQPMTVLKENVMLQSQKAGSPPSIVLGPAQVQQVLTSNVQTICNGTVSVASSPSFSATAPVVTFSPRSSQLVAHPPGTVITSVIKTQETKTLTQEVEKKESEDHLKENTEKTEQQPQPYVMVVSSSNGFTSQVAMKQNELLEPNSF
SPIB, sequence (Q01892 whole entry): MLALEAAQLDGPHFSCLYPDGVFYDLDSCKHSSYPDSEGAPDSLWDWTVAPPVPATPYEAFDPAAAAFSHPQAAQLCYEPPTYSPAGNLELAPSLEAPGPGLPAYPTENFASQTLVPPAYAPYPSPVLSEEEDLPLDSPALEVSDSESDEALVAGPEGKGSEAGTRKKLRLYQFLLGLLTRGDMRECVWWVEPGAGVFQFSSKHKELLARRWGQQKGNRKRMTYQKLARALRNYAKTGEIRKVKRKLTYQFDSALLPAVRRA

Consider GCCGCT, for which the binding signal in the test with FLI1 is 1.09 fold enrichment (6-mer frequency, TF over GST control); with ELK1, 1.08 fold enrichment (6-mer frequency, TF over GST control); with ERG, 1.07 fold enrichment (6-mer frequency, TF over GST control); in the test with ELF1, 1.12 fold enrichment (6-mer frequency, TF over GST control); with EHF, 1.04 fold enrichment (6-mer frequency, TF over GST control); with SPIB it was 1.1 fold enrichment (6-mer frequency, TF over GST control). The binding signal with ELK3 was 1.06 fold enrichment (6-mer frequency, TF over GST control); with SPIC it was 1.19 fold enrichment (6-mer frequency, TF over GST control); with ELF4 it was 1.14 fold enrichment (6-mer frequency, TF over GST control); in the test with ELK4, 1.1 fold enrichment (6-mer frequency, TF over GST control); with ELF3, 1.1 fold enrichment (6-mer frequency, TF over GST control); with ETV1, 1.15 fold enrichment (6-mer frequency, TF over GST control). Besides, the binding signal with ERF is 1.23 fold enrichment (6-mer frequency, TF over GST control); with ETV3L, 1.01 fold enrichment (6-mer frequency, TF over GST control); with ETS2, 1.09 fold enrichment (6-mer frequency, TF over GST control); with ETV7, 1.05 fold enrichment (6-mer frequency, TF over GST control); with ETV3 it was 1.03 fold enrichment (6-mer frequency, TF over GST control); with ETV6 it was 1.04 fold enrichment (6-mer frequency, TF over GST control).

Values taken from paper PMC7862700, “An all-to-all approach to the identification of sequence-specific readers for epigenetic DNA modifications on cytosine”.
